# Screening data from PubChem.
# Hits are enriched below; roughly 0.28% of the tested compounds scored in any of these assays.
# NPYLR7 agonist: mosquito NPYLR7 agonism. HEK293T NPYLR7/Galpha15, GCaMP6s calcium fluorescence. activation, % at 10 µM. 270,000 compounds, 0.15% hits; in the data active means activation above about 40%;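 further: 0% = vehicle and 100% = reference agonist at the receptor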
# hcGAS inh: inhibitors of human cGAS; 290,000 compounds, 0.081% hits; inhibition, % at 12.5 µM; recombinant h-cGAS, ATP depletion, Kinase-Glo luminescence; AID 1259398; Q8N884;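 further: 0% = vehicle reaction and 100% = reaction without DNA for no activity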
# Target sequence (Q8N884 whole entry, looked up): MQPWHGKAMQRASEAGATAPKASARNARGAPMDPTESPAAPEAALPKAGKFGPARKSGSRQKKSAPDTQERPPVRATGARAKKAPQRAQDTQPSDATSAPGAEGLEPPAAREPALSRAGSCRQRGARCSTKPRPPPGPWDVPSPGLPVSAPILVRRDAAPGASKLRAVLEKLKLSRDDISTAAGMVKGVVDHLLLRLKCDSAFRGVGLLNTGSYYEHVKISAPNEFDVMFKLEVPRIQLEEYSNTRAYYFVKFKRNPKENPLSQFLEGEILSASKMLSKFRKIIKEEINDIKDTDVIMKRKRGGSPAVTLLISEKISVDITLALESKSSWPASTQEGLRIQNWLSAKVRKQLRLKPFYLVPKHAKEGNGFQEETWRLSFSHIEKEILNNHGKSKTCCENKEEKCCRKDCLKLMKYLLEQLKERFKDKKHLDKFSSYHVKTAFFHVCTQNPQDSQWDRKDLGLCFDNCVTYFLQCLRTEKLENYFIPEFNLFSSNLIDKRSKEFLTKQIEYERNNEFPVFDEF
# mcGAS lum: inhibitors of mouse cGAS; Q8C6L5; 160,000 compounds, 0.15% hits; recombinant cGAS, Kinase-Glo ATP depletion luminescence; inhibition, % at 12.5 µM;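 further: 0% = negative control wells and 100% = reference inhibitor with no enzyme activity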
# * hit, by the source's call; nt = not tested or not shown; ! = a repeat was not active. Unless noted, no stated cut-off is given here; in the data, active means inhibition above about 40%; inactive means the rest.
SMILES,NPYLR7 agonist,hcGAS inh,mcGAS lum
COc1cc(-c2noc(CN3CCOC(C)C3)n2)ccc1C (stereo unspecified),3,-12,nt
O=C(NCCSc1ccccc1)c1ccc(-n2cncn2)cc1,-2,-4,nt
CNC(=O)c1cc(=O)c(OCc2ccccc2)cn1C,2,-11,nt
O=c1oc2c(Br)c(O)c(Br)cc2s1,-3,41*,76*
COC(=O)C1=C(C)NC(=O)NC1c1ccccc1[N+](=O)[O-] (stereo unspecified),-1,-1,-2
CC1C(=O)N(c2cccc(F)c2)CCN1C(=O)C1CC1 (stereo unspecified),44*,2,-1
CCc1ccc(/C=C2\Oc3c(ccc4c3CN(C3CCS(=O)(=O)C3)CO4)C2=O)cc1 (stereo unspecified),66*,0,-1
CCCCNC(=O)CCCCCNC(N)=O,55*,-3,nt
COc1ccc(-n2c(CCC(=O)NCCc3cccs3)cc3c2-c2ccccc2CC3)cc1,-3,-4,-1
Cc1oc(-c2cccs2)nc1-c1nccn1Cc1noc(C(C)C)n1,nt,-6,-9
Nc1ncnc2c1ncn2[C@@H]1O[C@H](CO)[C@H](O)C1O (stereo partly specified),96*,-4,-2
COc1c(O)cc2c(=O)oc3c(OC)c(O)cc4c(=O)oc1c2c34,4,75*,8
COc1ccc2c(c1)OC/C(=C\c1ccc(OC)c(O)c1)C2=O,nt,-7,46*
N#C/C(=C/c1ccc(N2CCCCC2)cc1F)c1ccc(C(=O)O)cc1,-1,0,-5
Cc1cccc(NC(=O)CSc2nnc(NCC3CCCO3)s2)c1 (stereo unspecified),1,-3,-5
O=C1/C(=C/c2ccc3ccccc3n2)Oc2cc(O)ccc21,8,3,nt
CNC[C@H](O)c1ccc(O)c(O)c1,83*,-2,-3
COc1ccc(CN2CCN(Cc3nc(-c4ccccc4)cs3)CC2CCO)cc1C (stereo unspecified),0,-3,nt
CC(C)Nc1ccc(C(=O)NCCCCc2ccccc2)cn1,-6,-5,-8
Cc1ccnc(SCc2cc(=O)c(OC(=O)Cc3ccc([N+](=O)[O-])cc3)co2)n1,-13,-2,-2
COc1ccc(/C=C2\Oc3c(ccc4c3CN(C3CC3)CO4)C2=O)cc1,3,-4,-8
O=C(Nc1ccc(Cl)cc1)N1CCCN(C2CC2)CC1,1,-8,nt
N#CCN(C(=O)c1cccc(NS(=O)(=O)c2cc(Cl)ccc2Cl)c1)C1CC1,-2,8,6
C=CCNc1ccccc1C(=O)NC1CCN(S(C)(=O)=O)CC1,21,-2,-7
CN(C)Cc1ccccc1Cc1ccccc1,2,-3,nt
SMILES,NPYLR7 agonist,hcGAS inh,mcGAS lum
CSCCNCc1c(C(=O)N(C)C)nc2ccc(Cl)cn12,14,-3,nt
O=C(Nn1c(O)c(C=C2C=Nc3ccccc32)sc1=S)c1ccccc1[N+](=O)[O-],12,-5,-5
CCOCCCN1COc2ccc3c(c2C1)O/C(=C\c1cccc(OC)c1OC)C3=O,22,-3,-6
CC(C)N1C(=O)SC(=Cc2ccc(N3CCCCC3)o2)C1=O,10,-6,-6
CCN1C(=Cc2cc(C)[n+](CCOC)c(C)c2)Sc2ccccc21,124*,4,nt
COc1ccc(C(=O)N2CCN(C(C(=O)Nc3cc(OC)cc(OC)c3)C3CCCC3)CC2)cc1 (stereo unspecified),-1,-8,-6
COc1ccc(CCN2CC(=O)N(c3ccc(Cl)cc3)C3CS(=O)(=O)CC32)cc1 (stereo unspecified),4,-9,nt
O=C1Nc2ccccc2C1C=NN1CCOCC1 (stereo unspecified),51*,-3,-7
Cc1cc2cc(CNC(=O)Nc3c[nH]c4ccccc34)ccc2[nH]1,-4,1,1
Cc1ccccc1CO[C@]1(C(=O)NCC2CCCO2)CC(OCc2cccc(C(F)(F)F)c2)[C@H](O)[C@H](O)C1 (stereo partly specified),-6,10,0
CN(Cc1cccc(Cl)c1)C1CCOC1=O (stereo unspecified),14,-8,nt
O=C1c2cccc3c(NCCO)ccc(c23)C(=O)N1CCO,107*,-4,-3
COc1cccc(CN2C(=O)c3cccc(N)c3C2=O)c1,43*,-8,nt
C=CCN1C(=O)c2cccc3c(Cl)ccc(c23)C1=O,3,-3,-5
CCc1c(C)nc2c(-c3ccccc3)c(C)[nH]n2c1=O,-2,6,nt
CCOc1cc(/C=C2/C(=N)N3C=CSC3=NC2=O)cc(Br)c1OC(=O)c1ccco1,-1,-1,5
CCc1nc(N=C(N)N)nc2cc(C)ccc12,62*,4,nt
COc1ccc(C(=O)N2CCC(CCC(=O)NC3CCN(Cc4ccccc4)C3)CC2)cc1 (stereo unspecified),4,-8,nt
O=C(O)c1ccc(-n2c(O)c(C=C3C=Nc4ccccc43)sc2=S)cc1,-1,-7,-1
O=c1c(O)cc([C@H]2Oc3cc(O)cc(O)c3C[C@H]2O)cc2c([C@H]3Oc4cc(O)cc(O)c4C[C@H]3O)cc(O)c(O)c12,-8,27,nt
COc1ccc2c(C)nc(N=C(N)N)nc2c1,59*,5,nt
CN(Cc1cnc2ccccc2n1)C(=O)C1CC2(CCNCC2)CN1 (stereo unspecified),58*,-6,-9
N#C/C(=C/c1ccc(N2CCCCC2)o1)c1cccc(F)c1,63*,-1,nt
COc1cc(-c2nnc(CSc3cccc[n+]3[O-])o2)cc(OC)c1OC,4,-8,nt
CC(=O)c1c(C)oc2c1cc(NS(=O)(=O)c1cc(C)ccc1C)c1ccccc12,-3,-1,-1
SMILES,NPYLR7 agonist,hcGAS inh,mcGAS lum
Cc1ccccc1C(=O)Nc1ccnn1C1CCN(C(=O)NC(C)(C)C)CC1,8,-5,nt
CCOC(=O)N(CCCC(=O)OC)CP(=O)(OCC)OCC,-8,-3,nt
O=C(O)CSc1ccc2c3c(cccc13)C(=O)c1ccccc1-2,94*,76*,66*
CCOC(=O)Cc1c(C)n2nc(C)cc2[nH]c1=O,-2,58*,nt
CCCCc1ccc(C(=O)N2CCN(C(C(=O)N(CC)CC)C3CCCC3)CC2)cc1 (stereo unspecified),-1,1,-2
Cn1c(SCC(=O)NN2C(=O)NC3(CCCCC3)C2=O)nnc1C1CC1,38,-8,nt
O=C1c2ccc(-c3nc4ccccc4c(=O)o3)cc2C(=O)N1c1ccc(Br)cc1,4,-3,-2
NC(=O)c1c(SCc2ccccc2)sc2c(O)cc(=O)[nH]c12,10,-8,-6
